“And” between values parts separate entries of the source, which are not always exact repeats. Equal entries are not always repeated. Results filed as inconclusive are left out. The source made the active and inactive calls. Unless noted, calls follow the shape of the dose curve; as a rule, active = well fitted curve in the direction sought with a large enough effect; inconclusive = small, poorly fitted or top-dose-only effect, or another doubt; inactive = no such curve, though single readings can be large; an effect the other way counts as inactive or inconclusive.
Experiments:
[1] = target: D(1A) dopamine receptor (Homo sapiens) (UniProt P21728); assay: HTS Assay for Allosteric Agonists of the Human D1 Dopamine Receptor: Primary Screen for Antagonists (AID 488983);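 also: calcium flux response to an EC80 dopamine challenge measured with no-wash dye; nearly all actives have a fitted effect of over 65% in size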; also: potency is read from the fitted curve at half-maximal effect
Method in brief: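 Calcium-flux read-out in inducible HEK293 T-REx cells expressing D1, dye-loaded 30–90 min at room temperature. Kinetic reads: 180 s after compound (agonist phase), then 180 s after an EC80 dopamine challenge.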

[2] = target: ATP-dependent 6-phosphofructokinase (Trypanosoma brucei brucei) (UniProt O15648); assay: qHTS Assay to Find Inhibitors of T. brucei phosphofructokinase: hit validation (AID 492961); also: series mostly up to about 51 µM
Method in brief: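 Luminescence from ADP-Glo reports ADP generated as T. brucei PFK (1.25 nM) phosphorylates 0.5 mM fructose-6-phosphate using 0.1 mM ATP. Reactions ran 45 min at room temperature, pH 8.0.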

[3] = Validation screen for small molecules that induce genotoxicity in human embryonic kidney (HEK293T) cells expressing luciferase-tagged ELG1 (AID 493106)
Method in brief: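 ELG1-luciferase reporter readout (ONE-Glo, 30 min, room temperature) after 16 hr compound treatment at 37 °C of HEK293T cells at 2,000 per well. Rising luminescence flags genotoxic stress.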

[4] = target: ATPase family AAA domain-containing protein 5 (Homo sapiens) (UniProt Q96QE3); assay: Validation screen for small molecules that inhibit ELG1-dependent DNA repair in human embryonic kidney (HEK293T) cells expressing luciferase-tagged ELG1 (AID 493107);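 also: series mostly up to about 46 µM; inhibitors lower the ELG1-luciferase luminescence signal; nearly all actives have a fitted effect of over 70% in size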
Method in brief: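 Luciferase read-out, ONE-Glo, 30 min at room temperature, follows 16 h co-exposure at 37 C of compound and the DNA-damaging agent 5-fluorouridine. Cells: HEK293T with ELG1-luciferase fusion, 2,000 per well, DMSO as vehicle.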

[5] = Nrf2 qHTS screen for inhibitors: Validation (AID 493153; active = well fitted inhibition curve with a large enough effect in the main read-out, with a control signal flat, not every such curve was filed as active; also: potency is read from the fitted curve at half-maximal effect); details: Potency: luciferase luminescence; viability change: measured here: cytotoxicity max response
Method in brief: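 Concentration-response on A549 ARE_Fluc reporter cells exposed 18-24 h at 37 C, 5% CO2. Cytotoxicity read first by CellTiter-Fluor fluorescence (Ex 405/Em 525), then Nrf2 inhibition by BugLite luminescence after 15 min.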

[6] = qHTS for Inhibitors of Cell Surface uPA Generation: Validation Assay (AID 493164);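 also: RAW 264.7 macrophage cells exposed to compound for 18 h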
Method in brief: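 ATP-Lite luminescence read-out: ATP remains high when uPA activity-dependent LF translocation into the cytoplasm is blocked. RAW 264.7 cells, 18 h compound exposure at 37 C; 7-point titration, 2.45 nM to 38.3 uM final.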

[7] = target: Galactokinase (Homo sapiens) (UniProt P51570); assay: qHTS Validation Assay for Inhibitors of Human Galactokinase (GALK) (AID 493189)
Method in brief: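 GALK (5 nM) with 35 uM ATP and 100 uM galactose in HEPES pH 8.0 with MgCl2, NaCl, DTT and BSA. Reaction ran 1 h at room temperature. Residual ATP read by Kinase-Glo Plus luminescence.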

[8] = Validation screen for small molecules that induce DNA re-replication in SW480 colon adenocarcinoma cells (AID 504364)
Method in brief: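 Image-based DNA content read-out: Hoechst stain 40 min, total nuclear fluorescence intensity (ex 405 nm, em 500-530 nm) after 48 h compound exposure of 250 SW480 cells/well at 37 C, 5% CO2, versus DMSO vehicle.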

[9] = target: Peptidyl-prolyl cis-trans isomerase NIMA-interacting 1 (Homo sapiens) (UniProt Q13526); assay: qHTS Validation Assay to Find Inhibitors of Pin1 (AID 504536; active = well fitted inhibition curve with a large enough effect in the polarisation, with a control signal flat, not every such curve was filed as active; the % refers to the polarisation)
Method in brief: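 Fluorescence polarization competition: compounds (titration) displace HiFluor-488-labeled Pin1-1b peptide from Pin1 (0.3 uM final) in pH 7.5 HEPES buffer with DTT, 10 min at room temperature; %Activity normalized to no-enzyme wells, curves fitted.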

Chain of Galactokinase (Homo sapiens) (P51570 whole entry, looked up): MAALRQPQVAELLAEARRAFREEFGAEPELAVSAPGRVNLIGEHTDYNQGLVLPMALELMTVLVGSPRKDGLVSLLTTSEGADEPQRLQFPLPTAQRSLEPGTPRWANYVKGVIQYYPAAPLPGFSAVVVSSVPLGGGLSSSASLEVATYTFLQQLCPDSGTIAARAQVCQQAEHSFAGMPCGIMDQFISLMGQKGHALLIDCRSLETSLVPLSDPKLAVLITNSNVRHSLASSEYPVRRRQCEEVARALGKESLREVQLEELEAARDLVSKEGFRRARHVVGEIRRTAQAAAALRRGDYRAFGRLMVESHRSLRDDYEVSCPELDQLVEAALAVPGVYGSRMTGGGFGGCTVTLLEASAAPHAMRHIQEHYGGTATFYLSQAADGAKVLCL
Chain of ATPase family AAA domain-containing protein 5 (Homo sapiens) (Q96QE3 whole entry, looked up, the tested form may be a part): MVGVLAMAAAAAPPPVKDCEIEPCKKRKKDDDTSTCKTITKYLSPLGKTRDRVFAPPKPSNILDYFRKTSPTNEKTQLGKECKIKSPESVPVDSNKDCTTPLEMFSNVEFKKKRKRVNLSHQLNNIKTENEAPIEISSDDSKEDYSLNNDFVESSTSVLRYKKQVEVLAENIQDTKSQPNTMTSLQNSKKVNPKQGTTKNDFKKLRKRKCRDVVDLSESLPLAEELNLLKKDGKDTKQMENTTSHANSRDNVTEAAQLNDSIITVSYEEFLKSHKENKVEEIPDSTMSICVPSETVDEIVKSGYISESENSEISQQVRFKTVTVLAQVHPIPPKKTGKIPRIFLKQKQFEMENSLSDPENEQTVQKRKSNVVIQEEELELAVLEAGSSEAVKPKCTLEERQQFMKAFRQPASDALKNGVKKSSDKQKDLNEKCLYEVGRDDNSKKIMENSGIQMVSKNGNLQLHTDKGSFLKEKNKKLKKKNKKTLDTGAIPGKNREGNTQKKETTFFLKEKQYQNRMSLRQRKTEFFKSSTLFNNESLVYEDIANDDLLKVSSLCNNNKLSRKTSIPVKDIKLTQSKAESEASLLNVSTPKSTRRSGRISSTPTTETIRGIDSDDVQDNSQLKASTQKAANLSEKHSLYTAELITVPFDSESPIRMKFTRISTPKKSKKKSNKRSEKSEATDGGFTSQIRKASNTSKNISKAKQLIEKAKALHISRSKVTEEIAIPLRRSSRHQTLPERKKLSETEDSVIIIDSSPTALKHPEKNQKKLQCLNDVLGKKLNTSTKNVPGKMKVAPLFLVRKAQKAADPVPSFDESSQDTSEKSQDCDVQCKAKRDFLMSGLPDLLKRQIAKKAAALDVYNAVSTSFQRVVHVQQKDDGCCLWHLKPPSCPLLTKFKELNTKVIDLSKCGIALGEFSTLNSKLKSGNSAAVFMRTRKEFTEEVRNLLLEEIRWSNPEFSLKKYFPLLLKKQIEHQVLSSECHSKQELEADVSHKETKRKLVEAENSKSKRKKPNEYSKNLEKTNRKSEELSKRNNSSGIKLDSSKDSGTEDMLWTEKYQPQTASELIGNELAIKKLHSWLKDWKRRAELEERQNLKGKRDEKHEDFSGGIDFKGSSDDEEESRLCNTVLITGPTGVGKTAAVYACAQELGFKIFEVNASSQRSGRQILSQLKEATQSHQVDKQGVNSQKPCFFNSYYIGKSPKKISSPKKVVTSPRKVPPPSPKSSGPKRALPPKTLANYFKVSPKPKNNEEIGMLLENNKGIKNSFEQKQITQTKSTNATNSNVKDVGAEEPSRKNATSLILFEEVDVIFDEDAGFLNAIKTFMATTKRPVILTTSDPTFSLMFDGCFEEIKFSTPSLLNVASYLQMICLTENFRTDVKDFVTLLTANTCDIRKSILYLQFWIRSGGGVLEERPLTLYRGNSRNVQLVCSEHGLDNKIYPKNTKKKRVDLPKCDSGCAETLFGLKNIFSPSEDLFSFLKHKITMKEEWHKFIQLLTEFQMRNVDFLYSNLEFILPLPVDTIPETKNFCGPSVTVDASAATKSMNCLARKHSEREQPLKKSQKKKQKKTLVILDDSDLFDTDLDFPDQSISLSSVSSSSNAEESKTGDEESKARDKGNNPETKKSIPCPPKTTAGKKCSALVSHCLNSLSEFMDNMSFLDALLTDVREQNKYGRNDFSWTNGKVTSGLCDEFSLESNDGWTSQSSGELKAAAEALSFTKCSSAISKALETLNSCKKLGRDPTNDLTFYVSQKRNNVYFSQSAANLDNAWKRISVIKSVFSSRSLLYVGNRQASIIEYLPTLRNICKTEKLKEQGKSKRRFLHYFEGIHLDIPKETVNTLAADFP
Chain of D(1A) dopamine receptor (Homo sapiens) (P21728 whole entry, looked up): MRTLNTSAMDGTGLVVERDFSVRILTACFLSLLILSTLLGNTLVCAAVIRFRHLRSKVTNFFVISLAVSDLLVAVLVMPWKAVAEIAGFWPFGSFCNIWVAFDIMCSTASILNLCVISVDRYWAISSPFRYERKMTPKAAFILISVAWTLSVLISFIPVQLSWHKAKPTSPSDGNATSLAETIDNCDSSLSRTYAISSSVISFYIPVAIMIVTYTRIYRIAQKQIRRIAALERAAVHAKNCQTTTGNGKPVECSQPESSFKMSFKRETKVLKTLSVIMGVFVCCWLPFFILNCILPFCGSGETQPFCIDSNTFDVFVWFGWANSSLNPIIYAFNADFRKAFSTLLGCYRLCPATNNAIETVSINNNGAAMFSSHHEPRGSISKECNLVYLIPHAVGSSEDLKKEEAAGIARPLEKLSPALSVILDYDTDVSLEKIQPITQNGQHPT
Chain of Peptidyl-prolyl cis-trans isomerase NIMA-interacting 1 (Homo sapiens) (Q13526 whole entry, looked up): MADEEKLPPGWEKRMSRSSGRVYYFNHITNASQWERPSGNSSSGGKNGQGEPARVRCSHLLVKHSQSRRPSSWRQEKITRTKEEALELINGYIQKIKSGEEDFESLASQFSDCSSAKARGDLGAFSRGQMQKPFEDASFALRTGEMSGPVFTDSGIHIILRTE
Chain of ATP-dependent 6-phosphofructokinase (Trypanosoma brucei brucei) (O15648 whole entry, looked up): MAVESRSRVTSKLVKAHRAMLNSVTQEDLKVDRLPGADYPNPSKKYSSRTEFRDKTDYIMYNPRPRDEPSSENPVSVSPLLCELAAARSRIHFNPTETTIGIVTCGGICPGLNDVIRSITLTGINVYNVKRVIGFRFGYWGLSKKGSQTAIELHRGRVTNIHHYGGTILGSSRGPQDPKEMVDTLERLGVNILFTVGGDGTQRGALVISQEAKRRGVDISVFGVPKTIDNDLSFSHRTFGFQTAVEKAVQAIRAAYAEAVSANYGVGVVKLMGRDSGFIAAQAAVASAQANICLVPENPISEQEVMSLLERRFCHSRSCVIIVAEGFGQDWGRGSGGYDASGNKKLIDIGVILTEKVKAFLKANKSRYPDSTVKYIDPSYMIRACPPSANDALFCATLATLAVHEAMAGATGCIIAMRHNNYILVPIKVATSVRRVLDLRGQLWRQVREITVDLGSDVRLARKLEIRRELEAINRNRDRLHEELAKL

CNCCCC1c2ccccc2C=Cc2ccccc21
active: Potency [1] 11.2 µM
4.24%: viability change [5]
inactive: Potency [2] | Potency [3] | outcome [4] | Potency [5] | outcome [6] | outcome [7] | outcome [8] | outcome [9]

C[C@]12CC[C@@H]3c4ccc(O)cc4CC[C@H]3[C@@H]1CCC2=O
inactive: Potency [1] | Potency [3] | outcome [4] | outcome [6] | outcome [7] | outcome [8] | outcome [9]

CC(C)NC[C@H](O)c1ccc(O)c(O)c1
2.86% and 6.15%: viability change [5]
inactive: Potency [1] | Potency [3] | outcome [4] | Potency [5] | outcome [6] | outcome [7] | outcome [8] | outcome [9]

CN(C)CCOC(C)(c1ccccc1)c1ccccn1 (stereo not drawn)
-4.35%: viability change [5]
inactive: Potency [1] | Potency [3] | outcome [4] | Potency [5] | outcome [6] | outcome [7] | outcome [8] | outcome [9]

N=c1c[n+](N2CCOCC2)[n-]o1
inactive: Potency [1] | Potency [3] | Potency [5] | outcome [6] | outcome [7] | outcome [8] | outcome [9]
0.362%: viability change [5]

CCCn1cnc2c1c(=O)n(CCCCC(C)=O)c(=O)n2C
-13.4%: viability change [5]
inactive: Potency [1] | Potency [3] | Potency [5] | outcome [6] | outcome [7] | outcome [8] | outcome [9]

COCCOC(=O)C1=C(C)NC(C)=C(C(=O)OC/C=C/c2ccccc2)C1c1cccc([N+](=O)[O-])c1 (stereo not drawn)
inactive: Potency [1] | Potency [2] | Potency [3] | outcome [6] | outcome [9]

CC(C)(C)c1onc(OCP(=O)(O)O)c1CC(N)C(=O)O (stereo not drawn)
4.09% and -1.93%: viability change [5]
inactive: Potency [1] | Potency [3] | outcome [4] | Potency [5] | outcome [6] | outcome [7] | outcome [8] | outcome [9]

O=C1N=C(O)CN1/N=C/c1ccc(-c2ccc([N+](=O)[O-])cc2)o1
-12.1%: viability change [5]
inactive: Potency [1] | Potency [3] | outcome [4] | Potency [5] | outcome [6] | outcome [7] | outcome [8] | outcome [9]

C[C@]12C[C@H](O)[C@H]3[C@@H](CCC4=CC(=O)CC[C@@]43C)[C@@H]1CC[C@@H]2C(=O)CO
-3.09%: viability change [5]
active: Potency [5] 6.51 µM
inactive: Potency [1] | Potency [2] | Potency [3] | outcome [4] | outcome [6] | outcome [9]

COc1ccc(Cl)cc1C(=O)NCCc1ccc(S(=O)(=O)NC(=O)NC2CCCCC2)cc1
inactive: Potency [1] | Potency [3] | outcome [4] | outcome [6] | outcome [7] | outcome [8] | outcome [9]

NC(N)=NCCC[C@H](N)C(=O)O
inactive: Potency [1] | Potency [3] | outcome [4] | Potency [5] | outcome [6] | outcome [7] | outcome [8] | outcome [9]
3.44%: viability change [5]

CC(=O)OCC(=O)[C@@]1(O)CC[C@H]2[C@@H]3CCC4=CC(=O)CC[C@]4(C)[C@H]3C(=O)C[C@@]21C
3.82%: viability change [5]
inactive: Potency [1] | Potency [3] | outcome [4] | Potency [5] | outcome [6] | outcome [7] | outcome [8] | outcome [9]

NC(=O)c1ncn([C@@H]2O[C@H](CO)[C@@H](O)[C@H]2O)n1
inactive: Potency [1] | Potency [3] | outcome [4] | outcome [8] | outcome [9]

CCCCCCCCCCCCCCCC(=O)NCCO
inactive: Potency [1] | Potency [2] | Potency [3] | outcome [4] | Potency [5] | outcome [6] | outcome [7] | outcome [8] | outcome [9]
-3.02%: viability change [5]

C#CCN(C)Cc1ccccc1
1.01%: viability change [5]
inactive: Potency [1] | Potency [2] | Potency [3] | outcome [4] | Potency [5] | outcome [6] | outcome [7] | outcome [8] | outcome [9]

CC[C@H]1CN2CCc3cc(OC)c(OC)cc3[C@@H]2C[C@@H]1C[C@H]1NCCc2cc(OC)c(OC)cc21
inactive: Potency [1] | outcome [6] | outcome [7] | outcome [9]

CSc1ccc2c(c1)C(N1CCN(C)CC1)Cc1ccccc1S2 (stereo not drawn)
inactive: Potency [2] | Potency [3] | Potency [5] | outcome [6] | outcome [7] | outcome [8] | outcome [9]
active: Potency [1] 0.316 µM
-13.4%: viability change [5]

NC1CCN(c2cccc(Cl)n2)CC1
inactive: Potency [1] | Potency [3] | outcome [4] | Potency [5] | outcome [6] | outcome [7] | outcome [8] | outcome [9]
-3.84%: viability change [5]

OCCN1CCN(CCCN2c3ccccc3Sc3ccc(Cl)cc32)CC1
active: Potency [1] 0.794 µM
inactive: Potency [2] | Potency [3] | outcome [4] | Potency [5] | outcome [6] | outcome [7] | outcome [9]
-4.58%: viability change [5]

CC(C)(C(=O)O)c1ccc(C(O)CCCN2CCC(C(O)(c3ccccc3)c3ccccc3)CC2)cc1 (stereo not drawn)
5.93%: viability change [5]
inactive: Potency [1] | Potency [3] | outcome [4] | Potency [5] | outcome [6] | outcome [8] | outcome [9]

C[C@](N)(Cc1ccc(O)cc1)C(=O)O
inactive: Potency [1] | Potency [2] | Potency [3] | outcome [4] | Potency [5] | outcome [6] | outcome [7] | outcome [8] | outcome [9]
3.53%: viability change [5]

C=Cc1c(C)c2cc3[nH]c(cc4nc(cc5nc(cc1[nH]2)C(C)=C5CCC(=O)O)C(CCC(=O)O)=C4C)c(C)c3C=C
inactive: Potency [1] | Potency [2] | Potency [3] | outcome [4] | outcome [6] | outcome [7] | outcome [8]

From PubChem BioAssay (NCATS)
